The full list was thinned out, with hits kept by preference.
Pf Dd2 growth: blocks in vitro growth of P. falciparum Dd2 | 4.3% of 120,000 active | Potency, µM (doses to about 28.9 µM), for the others: at the top dose activity, negative = inhibition, usual class: inhibitors | P. falciparum Dd2 growth, SYBR Green, 72 h; active = well fitted inhibition curve with a large enough effect;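 note: plate controls were DMSO vehicle for no effect and reference drug for full effect; nearly all actives have a fitted effect of over 65% in size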
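Infected erythrocytes (Dd2, 0.3% parasitemia, 2.5% hematocrit final) are added to compound in RPMI-1640/Albumax II medium, grown 72 h at 37C in low oxygen, then lysed with saponin/Triton-X containing SYBR Green and read by fluorescence.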
* hit, by the source's call; i = inactive; [ ] = remark or other dose. Potency is the fitted concentration of half-maximal effect.

SMILES	Pf Dd2 growth
CC(C)(C)C1CCc2c(sc(NC(=O)c3cccc(Cl)c3)c2C(N)=O)C1 (stereo not given)	11.4%
Cc1cnc(-c2ccccc2)n1C1CCCN(C(=O)c2ccnn2C)C1 (stereo not given)	-29.1%
Cc1ccc(C(=O)N2CCCC3(CC(c4ccccn4)=NO3)C2)cc1 (stereo not given)	4.3%
O=C(Cn1ccnc1)N1CCc2c(n(CCOc3ccccc3)n(-c3ccccc3)c2=O)C1	44.8%
COCC(=O)N[C@H]1C[C@@H](Cc2cc(-c3ccc(OC)cc3)on2)C1(C)C	2µM*
O=C1Cc2cc(S(=O)(=O)Nc3cccc(C(F)(F)F)c3)cc3c2N1CCC3	i
CCOC(=O)c1cccc(NC(=O)c2ccc3nc(C(C)C)oc3c2)c1	i
CC1(C)[C@H](Cc2cc(CO)on2)C[C@@H]1NC(=O)c1ccco1	1.1%[44.1 µM]
Cc1ncc(CO)c(CN2CCCC23Cc2ccccc2CNC3=O)c1O (stereo not given)	0.2%
Cc1cn2nc(C(=O)NCc3cccc(C(F)(F)F)c3)cc2c(=O)[nH]1	-18.7%
Cc1ccc(C2=Nc3ccccc3N(CC(=O)NCc3ccccc3Cl)C(=O)C2)cc1C	11.2µM*
CC(C)Cc1cc(C[C@@H]2C[C@H](NC3CCOCC3)C2(C)C)no1	i
CCN(CC)CCNC(=O)c1nn(-c2ccc(OC)c(Cl)c2)c(=O)c2c1c1ccccc1n2C	13.4%
O=[S+]1([O-])NCC2(CCN(CC3CC3)C2)Oc2ncccc21 (stereo not given)	4.1%
Cc1nc(-c2ccco2)cc([C@H]2CN3CC[C@H]2C[C@@H]3CNCc2ccccc2)n1	1.12µM*
Cc1nc(-c2ccc(F)cc2)cc([C@H]2CN3CC[C@H]2C[C@@H]3CNC(=O)Nc2cccc(C#N)c2)n1	-12.8%
CCc1ccc2c(c1)c(=O)c(S(=O)(=O)c1ccc(F)cc1)cn2CC(=O)Nc1ccccc1OC	-29.4%
CCCCn1cc(S(=O)(=O)c2ccccc2)c(=O)c2cc(F)c(N3CCN(CCC)CC3)cc21	-10.4%
CCN(C(=O)c1nn(-c2ccc(OC)c(Cl)c2)c(=O)c2c1c1ccccc1n2C)c1cc(OC)ccc1OC	7.94µM*
Cc1ccccc1CC(=O)N(C)CC1CCOCC1	-10.2%
CCCNC(=O)C1COC2(CCN(C(=O)Cc3ccccc3)CC2)N1C(=O)c1cccc(C)c1 (stereo not given)	i
CCn1cc(-c2ccc(Cl)cc2)cc1C(=O)NCc1ccncc1	i
COc1ccc(C(=O)N2CCN(C3CCN(C)C3=O)CC2)cc1 (stereo not given)	20.9%
CN1CCC(C(=O)N2Cc3ccccc3CC3(CCN(Cc4cccnc4)C3)C2)CC1 (stereo not given)	-23.7%
CN(C)S(=O)(=O)N1CCC(N2C(=O)C3(CCCCC3)C2c2ccccc2)CC1 (stereo not given)	-21.2%
SMILES	Pf Dd2 growth
O=C(NCC1CCN(Cc2ccc(F)cc2)CC1)c1cc2ccc3cccnc3c2[nH]1	7.08µM*
O=C(Cn1ccnn1)N1CCC2(CCCN(CC3CC3)C2=O)C1 (stereo not given)	-4.6%
CC(C)c1nc2c(c(-c3ccc(O)cc3)n1)CN([S+](=O)([O-])c1cccs1)CC2	i
CC(C)CC(=O)Nc1ccc2nc(SCC(=O)N3CCCC3)sc2c1	-3.1%
CCn1cc(S(=O)(=O)c2cc(C)cc(C)c2)c(=O)c2cc(F)c(N3CCC(C)CC3)cc21	i
COc1cccc(NC(=O)Cn2c(=O)n(-c3ccc(Cl)cc3)c(=O)c3sc4ccccc4c32)c1	11.2µM*
COCC(=O)NC[C@H]1C[C@@H]2CCN1C[C@@H]2c1cc(-c2ccccc2)nc(C)n1	i
CCc1nc2c(c(-c3ccc(Cl)cc3)n1)CN(C(=O)c1ccccc1F)CC2	-11.4%
CCc1ccc(CNC(=O)c2nn(-c3ccc(OC)c(Cl)c3)c(=O)c3c2c2ccccc2n3C)cc1	8.7%[5.79 µM]
COc1ccc(C2C(C(=O)Nc3cccnc3)=C(C)Nc3nc(-c4ccccc4)nn32)cc1OC (stereo not given)	-15.2%
O=C1CC2CCN([S+](=O)([O-])c3cc(C(F)(F)F)cc(C(F)(F)F)c3)CC2CCN1 (stereo not given)	12.9%
COc1ccc2c(c1)C1(CCN(S(=O)(=O)c3cccc(Cl)c3)C1)C(=O)N2C (stereo not given)	11.2µM*
O=C(Cc1cccc(F)c1)N1CCC(n2cnnc2-c2ccccc2)C1 (stereo not given)	24.8%
COc1ccc(CN2COc3ccc4c(-c5ccccc5)cc(=O)oc4c3C2)cc1	1.12µM*
COc1ccc(Cn2c(=O)[nH]c3cc(C(=O)N4CCN(c5cc(C)ccc5C)CC4)ccc3c2=O)cc1	i
OC1(c2csc(CN3CCN(c4ccccn4)CC3)n2)CCN(Cc2ccccc2)CC1	8.91µM*
COc1cccc(C2c3c(oc4ccc(C)cc4c3=O)C(=O)N2CCCN2CCOCC2)c1OC (stereo not given)	22.1%
Cc1noc(C)c1CCC(=O)N1CCc2nn(CC#N)c(=O)n2CC1	i
COc1ccc(C(=O)N2CCCC3(C2)NC(=O)N(Cc2ccc(C)cc2)C3=O)cc1OC (stereo not given)	12.3%
COc1ccc(CC(=O)N2CCC(CC(=O)NCc3ccccc3)C2)cc1 (stereo not given)	14.3%
CCC1CCCCN1C(=O)CSc1nc2c([nH]c3ccccc32)c(=O)n1-c1ccc(OC)cc1 (stereo not given)	12.6µM*
CCOc1ccc(-n2c(SCC(=O)NCC3CCCO3)nc3c([nH]c4ccccc43)c2=O)cc1 (stereo not given)	0.7%
Cc1nc(-c2ccc(N(C)C)cc2)cc([C@H]2CN3CC[C@H]2C[C@@H]3CNC(=O)C(C)(C)C)n1	7.08µM*
CCCS(=O)(=O)NC[C@H]1C[C@@H]2CCN1C[C@@H]2c1cc(-c2ccc(OC)c(OC)c2)nc(C)n1	i
NC(=O)Cc1c[nH]c2ncc(-c3cccc(F)c3)cc12	-22.2%[44.1 µM]
O=C(O)CCCC(=O)N1CCN2C(=O)c3cc(-c4ccco4)ccc3NC(=O)[C@@H]2C1	22.3%[44.1 µM]

Source: PubChem BioAssay
